Compound activity: PubChem, Broad Institute
In the library only some 3.7% were active in any assay of this set; here they are far more common.
MITF TRPM1 HTS – MITF TRPM1 promoter activation in melanoma cells; SK-MEL-5 TRPM1-promoter luciferase, 24 h; % of positive control, neutral wells = 0; actives 0.75% (n = 300,000); activation, % at 12.5 µM;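 active = mean activation of at least 80% with every replicate also reaching 80%; inconclusive = mean reaches 80% but some replicate falls short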;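 also: 0% = neutral control wells and 100% = parthenolide positive control wells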
esBAF inh – inhibitors of esBAF chromatin remodeling in mouse ES cells; Bmi1-luciferase knock-in reporter, 24 h; 100% = twice the neutral-well signal; reporter increase, % at 12.5 µM; actives 2% (n = 350,000); AID 602393; in the data active = activation above about 40%; inconclusive = no clear call, values can overlap the other calls;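 also: 0% = median of the plate's neutral control wells and 100% = double that signal; a rise in the Bmi1 reporter signal indicates esBAF inhibition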
MLL AF4-AF9 inh – inhibitors of human MLL-AF4/AF9 interaction | P42568 | AlphaScreen, biotin-AF4 peptide binding to FLAG-AF9 | inhibition, % at 10 µM | actives 0.47% (n = 350,000) | AID 651704;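 active = every replicate reaching a set inhibition limit, whatever the replicate mean, cut at about 25% in these data; inconclusive = mean inhibition reaches that limit but some replicates miss it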;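 also: 0% = plate neutral control median and 100% = total signal loss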
Target sequence (P42568 whole entry, looked up): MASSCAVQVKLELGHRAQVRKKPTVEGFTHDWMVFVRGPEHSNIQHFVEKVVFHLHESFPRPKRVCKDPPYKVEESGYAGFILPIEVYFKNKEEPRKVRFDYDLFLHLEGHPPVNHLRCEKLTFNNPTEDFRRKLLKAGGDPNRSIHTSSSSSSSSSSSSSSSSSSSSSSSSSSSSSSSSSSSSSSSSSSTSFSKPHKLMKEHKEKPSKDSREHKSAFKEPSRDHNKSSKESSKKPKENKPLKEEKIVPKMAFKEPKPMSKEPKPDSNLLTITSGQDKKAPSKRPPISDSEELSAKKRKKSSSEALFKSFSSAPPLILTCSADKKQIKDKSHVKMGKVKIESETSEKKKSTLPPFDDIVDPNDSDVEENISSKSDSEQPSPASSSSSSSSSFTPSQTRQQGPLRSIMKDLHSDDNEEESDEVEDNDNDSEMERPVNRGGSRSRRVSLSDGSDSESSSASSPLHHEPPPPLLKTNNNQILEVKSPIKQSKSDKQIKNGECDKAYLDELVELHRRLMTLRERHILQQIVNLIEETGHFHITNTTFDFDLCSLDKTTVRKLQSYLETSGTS
Wnt act – Wnt/beta-catenin pathway activation; Wnt/beta-catenin reporter cell assay, activator, plate reader; activation, % at 9.35 µM; actives 1.2% (n = 300,000); AID 743398; in the data active = activation above about 30%, passing the limit was not always enough; inconclusive = no clear call, values can overlap the other calls;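 also: 0% = neutral control wells and 100% = positive control wells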
Ecoli rRNA inh – inhibits bacterial ribosomal RNA function over humanized ribosomes | GFP signal change (wild-type ribosome), % (no concentration beside the values) | E. coli WT GFP vs humanized-ribosome RFP mutants, fluorescence, 24 h; stronger effect = lower value; DMSO median 0, no signal -100 | actives 1.6% (n = 350,000) | AID 720706;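 active = significant combined selectivity score with lowered wild-type GFP, culture density cut under 30%, mutant RFP and density less affected; inactive = any of these conditions unmet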
* hit, by the source's call.

Screening Cc1cc(SCC(=O)c2ccc(Cl)cc2)nc(=O)[nH]1 returned MITF TRPM1 HTS 21, esBAF inh -36, MLL AF4-AF9 inh -4, Wnt act 40* and Ecoli rRNA inh 12.
For C[C@H](CO)N1C[C@H](C)[C@H](CN(C)Cc2ccc(Cl)c(Cl)c2)Oc2ccc(N(C)C)cc2CC1=O the results were esBAF inh 1, MLL AF4-AF9 inh 19 and Ecoli rRNA inh -13.
`COCCCN(C(=O)c1ccc(-c2ccc(C(C)=O)cc2)o1)c1c(N)n(CC(C)C)c(=O)[nH]c1=O` gave MITF TRPM1 HTS 11, esBAF inh 15, MLL AF4-AF9 inh 0, Wnt act 10 and Ecoli rRNA inh 10.
For C[C@@H]1CCCCO[C@H](CN(C)C(=O)Nc2ccc(F)cc2)[C@@H](C)CN([C@@H](C)CO)C(=O)c2cc(NC(=O)Cc3ccccc3)ccc2O1 the results were esBAF inh -1, MLL AF4-AF9 inh -1 and Ecoli rRNA inh -2.
For CCNC(=O)O/N=C(\C)c1sc(-c2ccc(Cl)cc2)nc1C the results were esBAF inh 43* and Wnt act 8.
O=C(Cn1nnc(-c2cccs2)n1)NCc1cccs1 was read as MITF TRPM1 HTS 10, MLL AF4-AF9 inh -3, Wnt act -1 and Ecoli rRNA inh 6.
`O=C(O)COc1ccc(C(=O)Cc2ccc3c(c2)OCCCO3)c(O)c1` gave MITF TRPM1 HTS 9, esBAF inh -9, MLL AF4-AF9 inh 0, Wnt act 0 and Ecoli rRNA inh 4.
For COc1ccccc1OCC(=O)N/N=C1\CCCCc2ccccc21 the results were MITF TRPM1 HTS 8, esBAF inh 7, MLL AF4-AF9 inh -4, Wnt act 4 and Ecoli rRNA inh -12.
For COc1cc(C(=O)N/N=C(\Cc2ncc[nH]2)c2ccccc2)cc(OC)c1OC the results were MITF TRPM1 HTS -12, MLL AF4-AF9 inh 0, Wnt act -2 and Ecoli rRNA inh -32*.
CCCNC(=O)N1C[C@H](O)COC[C@H]2O[C@@H](CC(=O)N[C@H]3CCN(Cc4ccccc4)C3)CC[C@@H]21 was read as esBAF inh 0, MLL AF4-AF9 inh -4 and Ecoli rRNA inh 3.
Screening Cc1ccsc1/C=N/N1CCN(c2ccccc2)CC1 returned MITF TRPM1 HTS 63, esBAF inh 49*, MLL AF4-AF9 inh 10, Wnt act 19 and Ecoli rRNA inh 15.
`Cc1ccc(O)c(C2=Nc3ccccc3C2(C)C)c1` gave MITF TRPM1 HTS 98*, esBAF inh 67*, MLL AF4-AF9 inh 9, Wnt act -1 and Ecoli rRNA inh -28.
Screening O=C(Nc1ccc(Cl)cc1Cl)c1ccc2c(=O)n3c(nc2c1)CCC3 returned MITF TRPM1 HTS inconclusive, esBAF inh 43*, MLL AF4-AF9 inh -9, Wnt act 42* and Ecoli rRNA inh 2.
`O=C(Nc1cccc(-c2ccc(N3CCOCC3)nn2)c1)c1ccccc1` gave MITF TRPM1 HTS inconclusive, esBAF inh 34, MLL AF4-AF9 inh -6, Wnt act 25 and Ecoli rRNA inh -1.
`CCC(C)NC(=O)c1ccc2c(Cl)c3c(nc2c1)CCC3` (stereo not drawn) gave MITF TRPM1 HTS 56, esBAF inh 53*, MLL AF4-AF9 inh 3, Wnt act 42* and Ecoli rRNA inh -8.
For NC(=O)c1nsnc1-c1ccccc1O the results were MITF TRPM1 HTS -1, esBAF inh -8 and Wnt act 1.
Screening CC(C)c1cccc(-c2csc(C(O)c3ccco3)n2)c1 (stereo not drawn) returned esBAF inh 54*, MLL AF4-AF9 inh -4, Wnt act 16 and Ecoli rRNA inh -4.
NC(=O)C1CCCN(C(=O)CCc2nnc(C3(c4ccc(Cl)cc4)CCC3)o2)C1 (stereo not drawn) was read as MITF TRPM1 HTS 17, MLL AF4-AF9 inh 0, Wnt act -2 and Ecoli rRNA inh 11.
Screening COc1cc(SC)ccc1C(=O)NCCc1c[nH]c2ccccc12 returned MITF TRPM1 HTS -1, esBAF inh 31, MLL AF4-AF9 inh 6, Wnt act 3 and Ecoli rRNA inh -18.
CCCCC(CC(O)COCCC)C(=O)NN (stereo not drawn) was read as MITF TRPM1 HTS -8, MLL AF4-AF9 inh 0, Wnt act -4 and Ecoli rRNA inh 7.
CC1CCCCN1CC(=O)Nc1ccc(N2CCCCCC2)cc1 (stereo not drawn) was read as MITF TRPM1 HTS 6, MLL AF4-AF9 inh 49*, Wnt act -1 and Ecoli rRNA inh 7.
For Cc1cccc(CCNC(=O)Cc2ccc(NC3=NC4CS(=O)(=O)CC4S3)cc2)c1 (stereo not drawn) the results were esBAF inh -4, MLL AF4-AF9 inh 47*, Wnt act -2 and Ecoli rRNA inh 8.
For Cc1ccccc1C(=O)c1cccn1CC(=O)NCc1ccccc1Cl the results were MITF TRPM1 HTS 57, esBAF inh 57*, MLL AF4-AF9 inh 9, Wnt act 8 and Ecoli rRNA inh 0.
For CCc1cccc(NS(=O)(=O)c2ccc3c(c2)NC(=O)C(C)S3)c1 (stereo not drawn) the results were MITF TRPM1 HTS -8, esBAF inh -6, MLL AF4-AF9 inh 2, Wnt act -5 and Ecoli rRNA inh -53.
For O=C(CNC(=O)c1cccs1)N/N=C/c1ccccc1[N+](=O)[O-] the results were MITF TRPM1 HTS 75, esBAF inh 60*, MLL AF4-AF9 inh 2, Wnt act 9 and Ecoli rRNA inh -2.
For O=S(=O)(Cc1cc(NCc2ccccc2)nc(-c2ccccn2)n1)c1ccccc1 the results were MITF TRPM1 HTS 8, MLL AF4-AF9 inh 1, Wnt act -1 and Ecoli rRNA inh -39*.
For Cc1ccc(F)c([C@H]2C3C=CCC(c4ccccc4)C3C(=O)N2Cc2ccccc2)c1 (stereo partly drawn) the results were MITF TRPM1 HTS 8, esBAF inh 2, MLL AF4-AF9 inh 50*, Wnt act -8 and Ecoli rRNA inh -2.
Screening O=C1CSc2ccc(S(=O)(=O)NCc3ccc(Cl)cc3)cc2N1 returned MITF TRPM1 HTS 6, MLL AF4-AF9 inh -3, Wnt act 0 and Ecoli rRNA inh -30*.
For Cc1ccc(C(=O)Nc2cccc(-c3ccc(N4CCOCC4)nn3)c2)cc1[N+](=O)[O-] the results were MITF TRPM1 HTS 103*, esBAF inh 41*, MLL AF4-AF9 inh -1, Wnt act 33* and Ecoli rRNA inh 2.
`Cc1cccc(NC(=O)c2ccoc2C)n1` gave MITF TRPM1 HTS 33 and esBAF inh 45*.
O=C(NCCc1ccc(F)cc1)c1cccs1 was read as MITF TRPM1 HTS 29, esBAF inh 65* and Wnt act 11.
For O=C(O)CCC(=O)N1CCc2cc(S(=O)(=O)NCCc3ccc(Cl)cc3)ccc21 the results were MITF TRPM1 HTS 0 and esBAF inh -3.
CCOC(=O)COc1ccc2c3c(c(=O)oc2c1C)CCC3 was read as MITF TRPM1 HTS 19 and esBAF inh -11.
For CCOC(=O)c1cnn(-c2ccc(C)cc2)c1N the results were MITF TRPM1 HTS 77, esBAF inh 56* and Wnt act 44*.
Cc1c(C(=O)NC2CCN(Cc3ccccc3)C2)oc2ccc(Br)cc12 (stereo not drawn) was read as MITF TRPM1 HTS 13, esBAF inh -5, MLL AF4-AF9 inh -12, Wnt act 3 and Ecoli rRNA inh -65.
For Cc1ccc(Cl)c(N/C=C/C(=O)c2ccccc2)c1 the results were esBAF inh 9, MLL AF4-AF9 inh -17, Wnt act 11 and Ecoli rRNA inh 10.
For CC(=O)Nc1c(Cl)cc2c(c1Cl)Cc1ccccc1-2 the results were MITF TRPM1 HTS 3, MLL AF4-AF9 inh 2 and Wnt act 3.
